Screens deposited in PubChem by several laboratories.
PostGolgi yeast = phenotypic screen on post-Golgi transport, primary screen; inhibition, % at 10 µM; post-Golgi transport phenotypic cell assay; hit rate 0.9% among 98,000; AID 739, 2007;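 also: yeast cells grown in 1536-well plates; yeast grown about 18 h at 30C before absorbance read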
CYP2C19 act = human CYP2C19 activators, primary screen, biochemical, luminescence; recombinant CYP2C19, luciferin-H EGE luminescence; hits give high values; 0 = fully inhibited enzyme, 1 = untreated enzyme; activation factor at 5 µM; 96,000 tested, under 10 active; AID 1025, 2008;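 active = activation factor of at least 2 at 5 µM in the primary screen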;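 also: 0 = wells with 2.5 mM tranylcypromine and 1 = vehicle-only wells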
Target sequence (P33261 whole entry, looked up): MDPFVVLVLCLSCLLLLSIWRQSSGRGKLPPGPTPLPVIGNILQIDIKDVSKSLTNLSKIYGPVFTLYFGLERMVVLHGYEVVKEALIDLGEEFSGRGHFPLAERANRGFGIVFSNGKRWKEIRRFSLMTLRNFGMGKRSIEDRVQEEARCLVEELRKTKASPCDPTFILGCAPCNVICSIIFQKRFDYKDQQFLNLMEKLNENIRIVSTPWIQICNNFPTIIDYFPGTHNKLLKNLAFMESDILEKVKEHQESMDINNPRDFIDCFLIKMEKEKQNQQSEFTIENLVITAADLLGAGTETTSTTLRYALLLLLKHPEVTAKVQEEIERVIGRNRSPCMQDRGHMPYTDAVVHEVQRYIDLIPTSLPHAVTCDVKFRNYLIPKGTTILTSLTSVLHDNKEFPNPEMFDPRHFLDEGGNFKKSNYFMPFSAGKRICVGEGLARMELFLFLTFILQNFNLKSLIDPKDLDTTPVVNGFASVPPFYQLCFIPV
CYP2C19 inh = blockers of cytochrome P450 2C19 activity – biochemical, luminescence, ADME assay, primary screen | inhibition, % at 5 µM | CYP2C19 Supersomes, luciferin-H EGE luminescence, 30 min | hit rate 21% among 96,000;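 active = CYP2C19 inhibition above a set limit at 5 µM in the primary screen, cut at about 50% in these data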;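 also: plate controls were negative control wells for no effect and 2.5 mM tranylcypromine positive control for full effect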
CYP2C9 act = human CYP2C9 activators, primary screen, biochemical, luminescence. activation factor at 5 µM. recombinant CYP2C9, luciferin-H conversion; hits give high values; factor 1 = untreated enzyme, 0 = blocked. hit rate 1.4% among 96,000. AID 1024, 2008;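 active = activation factor of 2 or more for CYP2C9 at a 5 µM dose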;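 also: 0 = sulfaphenazole-blocked wells and 1 = vehicle-only wells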
CYP2C9 inhib = blockers of cytochrome P450 2C9 activity – biochemical, luminescence, ADME assay, primary screen | P11712 | CYP2C9 Supersomes, luciferin-H conversion | inhibition, % at 5 µM | hit rate 20% among 96,000 | AID 777, 2007;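 active = blocking of liver enzyme CYP2C9 beyond about 50% at 5 µM, limit read from the data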
PostGolgi ctrl = growth inhibition of yeast control strain, primary screen, counter-screen for post-Golgi transport modulator project; hit rate 5% among 98,000; AID 738, 2007; efflux-deficient yeast background strain, growth absorbance A615, 16 h; inhibition, % at 10 µM
* hit, by the source's call; . = not tested or not shown. Compounds with a hit are over-represented: about 32% of the library has one in this group of screens. Rule as the data show it, unless noted: active = inhibition above about 30%; inactive = the rest.

SMILES	PostGolgi yeast	CYP2C19 act	CYP2C19 inh	CYP2C9 act	CYP2C9 inhib	PostGolgi ctrl
O=C1CN(C(=O)CSc2nnc(C3CC3)n2-c2ccccc2)c2ccccc2N1	-2	0.9	12	0.9	11	-3
Cc1ccc(OC(C)C(=O)N2CCCc3ccccc32)cc1 (stereo not drawn)	3	0.5	54*	0.6	44	9
CCOC(=O)C1=C(CNCc2ccc(C)cc2)NC(=O)NC1c1cc(C)ccc1C (stereo not drawn)	-2	0.5	47	0.5	55*	21
CCc1c(C(=O)NCc2ccc3c(c2)OCO3)[nH]c(C)c1C(C)=O	3	0.6	41	0.2	80*	9
CC(c1ccco1)N(C(=O)c1ccc(C#N)cc1)c1ccccn1 (stereo not drawn)	-14	0.8	19	0.9	7	5
COC(=O)c1c(NC(=O)Cc2cccs2)sc(C(=O)N2CCCCC2)c1C	-7	.	.	.	.	14
Cc1cc(C)c2c(N=NN(C)C)[nH]nc2n1	0	1.1	-8	1.2	-21	5
O=C(c1cccc(-n2cnnn2)c1)N1CCOCC1	22	1.1	-13	1.2	-16	3
Cc1nc2ccccc2nc1OCC(=O)NCc1ccc2c(c1)OCO2	12	0.5	51*	0.9	11	3
Clc1ccc(-c2nnc(NC3=NCCCCC3)o2)cc1	-9	0.8	23	1	3	30*
N#Cc1cn(-c2ccccc2)nc1-c1ccco1	-2	0.9	14	0.7	32	11
COc1cccc(N2CCN(CC(=O)NCc3cccs3)CC2)c1	-2	0.5	49	0.6	40	-7
Cc1cc(C)nc(N2CCC(C(=O)N3CCN(c4cc(Cl)ccc4C)CC3)CC2)n1	-3	0.5	50	0.5	51*	43*
CCC(CC)C(=O)Nc1ccc(Cl)c(Cl)c1	17	0.3	67*	0.6	38	7
OC(CN1CCN(c2ccccc2)CC1)c1ccc2c(c1)CCN2 (stereo not drawn)	5	0.9	10	1.1	-15	-7
COc1ccc(N2CCN(C(=O)CSc3nnc(-c4ccc5[nH]c(C)c(C)c5c4)o3)CC2)cc1	21	1	4	1	4	7
CCOC(=O)c1[nH]c(COC(=O)CCOc2ccccc2OC)c(C(=O)OCC)c1C	-1	1	1	0.9	11	6
O=C1NN(c2ccc(F)c(Cl)c2)C(=O)/C1=C\c1cccc(OC(=O)c2cccs2)c1	-4	1.2	-17	0.5	51*	3
CCCCc1cc(=O)oc2cc(C)cc(OC(C)C(=O)O)c12 (stereo not drawn)	-6	1	-1	0.8	22	16
CCOC(=O)CSc1nnc(-c2ccoc2C)n1-c1ccc(OCC)cc1	-8	0.1	92*	0.2	82*	-1
COc1ccc(CNc2nc(-c3cccnc3)nn2C(=O)c2cccs2)cc1	-3	.	.	.	.	40*
Clc1ccccc1CN(Cc1ccccc1)c1ncnc2nc[nH]c12	-8	0.7	27	0.6	44	52*
CCOc1ccccc1NC(=O)CSc1nnc(-c2cnccn2)n1C	-5	1	-3	1.1	-8	8
CC1CCCCN1S(=O)(=O)c1ccc2c(c1)CCN2C(=O)C1CCC1 (stereo not drawn)	2	0.7	26	0.6	41	25
Cc1ccc(OCc2nnc(SCC(=O)c3cccc([N+](=O)[O-])c3)n2C)cc1	2	1.1	-8	0.9	13	-4
SMILES	PostGolgi yeast	CYP2C19 act	CYP2C19 inh	CYP2C9 act	CYP2C9 inhib	PostGolgi ctrl
Cc1cccc(-c2c3c(=O)n(C)c(=O)n(C)c3c3cccnn23)c1	2	0.7	25	1.9	-86	4
O=C(NCc1ccc2c(c1)OCO2)C1CCN(S(=O)(=O)c2cccc3nsnc23)CC1	-3	1	1	1.1	-9	14
O=C(NCc1ccc2c(c1)OCO2)c1nn(-c2ccccc2)c(=O)c2ccccc12	-4	0.1	87*	0.1	94*	8
O=C(CSc1ncn[nH]1)NCCC(c1ccccc1)c1ccccc1	-1	0.2	83*	0.3	65*	-3
CCOc1ccc(-n2c(SCC(=O)Nc3ccc4c(c3)OCO4)nc3ccccc3c2=O)cc1	0	0.6	41	0.4	62*	19
COc1ccc(NC(=O)CN(c2cccc(F)c2)S(C)(=O)=O)cc1OC	12	0.5	47	0.6	40	17
COc1ccc(CCC(C)Nc2ccc(F)cc2)cc1 (stereo not drawn)	-8	.	.	.	.	4
Cc1nc2ccc(C(=O)O)cc2c2c1CC(C)S2 (stereo not drawn)	11	1.1	-14	1.1	-10	3
CC(C)CNC(=O)c1cccc(C(=O)NCC(C)C)c1	6	0.6	38	0.7	33	20
CC1=C(C(=O)OCCOc2ccccc2)C(c2ccc(C)o2)C2=C(CC(C)(C)CC2=O)N1 (stereo not drawn)	-7	0.2	78*	0.2	82*	0
COc1ccc2c(C(=O)CN3CC(C)OC(C)C3)c[nH]c2c1 (stereo not drawn)	13	0.5	53*	0.8	21	6
CCN(CC)C(=O)CN(c1ccc(Cl)cc1)S(=O)(=O)c1ccccc1	-5	0.3	68*	0.9	7	12
COc1ccccc1CNS(=O)(=O)c1ccc2[nH]cc(C(=O)O)c(=O)c2c1	-2	1.1	-7	1.1	-6	4
Cc1cccc(N=C2N=C(N)c3ccccc32)c1	-19	0.7	25	0.9	6	33*
COC(=O)CC1COc2ccccc2N1C(=O)c1cccc(Cl)c1 (stereo not drawn)	0	0.4	63*	0.5	46	3
Cc1ccc(NC2=NC(C(=O)Nc3ccc(C)c(C)c3)CC(=O)N2)cc1 (stereo not drawn)	-11	1	2	1.1	-8	-2
Cc1c(C(=O)NCc2ccccn2)oc2ccccc12	10	0.9	8	1	-2	11
COc1ccc(NC(=O)C2OC3OC(C)(C)OC3C3OC(C)(C)OC23)cc1 (stereo not drawn)	-11	1.1	-6	0.7	28	0
CC(C)(Cl)C1Cc2cc3ccc(=O)oc3cc2O1 (stereo not drawn)	-9	1	-2	1	-1	7
CCn1c(C(c2ccccc2)c2ccccc2)n[nH]c1=S	-6	0.6	41	0.2	82*	20
COc1ccc(CNC(=O)CSc2nnnn2Cc2ccccc2)cc1	5	0.2	79*	0.3	73*	0
